# Assay results taken from ChEMBL document CHEMBL3988442, “University of Dundee, Small-Polar-MMV Screening Library” (2021).
# The campaign covered roughly 53,000 compounds. About 900 (1.7%) showed an effect of 50% or more. The list comes from a sample in which strong results are over-represented; it also holds similar structures and randomly drawn compounds.
# Tested on: Mycobacterium tuberculosis
# Test: Cornell - Phenotypic assay to identify agents that inhibit growth of Mycobacterium tuberculosis
# Assay type: functional
# Set-up: scale not given: direction of the effect not stated beside the values
# Conditions: 10 mM as filed; unlikely as a test dose
row,Compound,Percent Effect [%]
1,CC(=O)Nc1ccc(F)c(S(=O)(=O)NC(C)(C)C)c1,40.62
2,COCCCN(Cc1ccccn1)S(=O)(=O)c1ccc(OC)cc1,-5.527
3,Cc1nn(C)c2c(NCc3ccncc3)nc(C3CC3)nc12,-8.977
4,COCCn1c2c(ccc1=O)CCN(C(=O)C1CC=CC1)CC2,18.02
5,COCCO[C@H]1CCN(C(=O)c2cccnc2)[C@H]1Cc1cnn(C)c1.O=C(O)C(F)(F)F,12.42
6,O=c1[nH]c2nc(N3CCSCC3)ncc2c(=O)n1-c1cccc(F)c1,12.37
7,Cc1cc(N2CCOCC2)ccc1NC(C)c1nc(C(C)C)no1 (configuration not stated),72.08
8,COCCC(=O)NCc1ccc(-c2ccccc2C(=O)O)nc1,47.85
9,CCc1csc(C2CCCN(C(=O)c3ccc(=O)n(CC)n3)C2)n1 (configuration not stated),-10.64
10,O=C(c1cccc2[nH]ncc12)N1CCCC1c1noc(C2CC2)n1 (configuration not stated),0.6634
11,COC(=O)CCc1c(C)nc2cc(O)nn2c1C,-35.79
12,O=C1CO[C@H]2CN(Cc3cccc4[nH]ccc34)C[C@@H]2N1C1CCOCC1,103.3
13,Cc1cccc(CN2CCC3(CCN(c4ncccn4)CC3)C2=O)c1.O=C(O)C(F)(F)F,58.32
14,O=C1C(Sc2nnnn2C2CC2)CCN1c1ccccc1F (configuration not stated),-21.88
15,CC(C)NC(=O)NCC(Cc1ccc(F)cc1)C(N)=O (configuration not stated),-16.75
16,CS(=O)(=O)CCSCc1cc(F)cc2cccnc12,-6.961
17,CC(C)Oc1cccc(C(O)CNC(=O)Nc2cccs2)c1 (configuration not stated),105
18,Cc1[nH]nc2ncc(C(=O)N3CCCC3c3noc(C(C)C)n3)cc12 (configuration not stated),24.5
19,COC1(CNC(=O)c2ccoc2)CCSC1 (configuration not stated),-5.057
20,COc1ccc(OCc2cc(C(=O)N3CCSCC3)n[nH]2)c(Cl)c1,54.8
21,COc1cccc(N2CCN(Cc3ccc4ccn(C)c4c3)CC2=O)c1,57.23

row,Compound,Percent Effect [%]
1,CCC(CO)NCc1ccc(-c2ccc(F)c(Cl)c2)o1.Cl (configuration not stated),48.48
2,COCC(=O)N1CCCC(C(=O)N(C)CCn2ccnc2C)C1 (configuration not stated),-64.71
3,O=C(Nc1ccccc1)c1ccc(NCc2nccs2)nn1,40.64
4,COc1ccc(N2CCC(NC(=O)c3sccc3C)CC2)cc1,-7.923
5,CNc1nc2c(s1)C(c1cccc(F)c1F)CC(=O)N2 (configuration not stated),-9.045
6,O=C(NCc1ccccc1)[C@H]1C[C@@H]2CN(C(=O)NC3CCCC3)C[C@H]1O2,-33.72
7,Cc1cc(-c2cc(F)ccc2C(=O)O)nc(C2CCCN(C)C2)n1 (configuration not stated),0.614
8,CN1CCC(N(CCc2ccccc2)C(=O)COCC2CCCO2)CC1 (configuration not stated),41.94
9,CCn1nc(NC(=O)Cn2ccc(C(C)=O)n2)c2ccccc21,6.087
10,CC(=O)N1CCCC1c1cccc(Oc2ccccc2F)n1 (configuration not stated),16.34
11,Cc1cc2nccc(C3CCN(C(=O)c4ccccc4F)CC3)n2n1,6.226
12,CCc1nn(-c2cc(Oc3cccc(C)c3)nc(C)n2)c(N)c1C#N,11.01
13,O[C@@H]1C[C@H]2CN(Cc3ccccc3Cl)[C@H](Cc3ccccc3)CN2C1,13.61
14,Cc1cnc(NS(=O)(=O)c2cccc(C#N)c2)s1,-17.84
15,O=C(O)CC(O)(CC(=O)O)C(=O)O.c1ccc([C@@H]2CN(Cc3cccnc3)C[C@H]2c2cc[nH]n2)cc1,51.47
16,COc1cc(NCc2ncc[nH]2)ccc1Br,-5.052
17,CCc1ccccc1-n1nnc(C(=O)O)c1-c1ccccn1,8.629
18,COc1ccc(F)c(-c2ncccc2NC(=O)C(C)C)c1,-36.39
19,CCS(=O)(=O)NCCCNc1cc(N2CCCC2CO)ncn1 (configuration not stated),22.16
20,CC1(C)CC(N2Cc3nc(N)ncc3C2=O)CC(C)(C)N1,5.443
21,Cc1cc(NCCO)nc2[nH]nc(N)c12,15.94

row,Compound,Percent Effect [%]
1,CN(C)C(=O)c1ccc2ccc(N3CCN(CC4CC4)CC3)n2c1,-12.17
2,Cc1csc2nc3n(c(=O)c12)CCN(Cc1c[nH]cn1)CC3.Cl,-9.915
3,COc1ccncc1NCc1ccsc1,-60.05
4,N[C@H]1CC[C@@H](n2cc(C(=O)NC3CCc4ccccc4C3)nn2)CC1 (some centres not stated),43.67
5,Cc1ccc(CN2C[C@H](OCCN(C)C)[C@H]3COC[C@H]32)o1.O=C(O)C(F)(F)F.O=C(O)C(F)(F)F,19.04
6,CC(=O)N1CCN([C@@H]2CN(C(=O)c3ccccc3C)C[C@H]2O)CC1,-3.259
7,CCc1ccc(NC(C(N)=O)c2ccc(F)cc2)cc1 (configuration not stated),17.32
8,CCOc1ccccc1C1=CCN(C(=O)C2CCN(C)C(=O)C2)CC1 (configuration not stated),-20.28
9,N#Cc1nc(COc2ccc3c(c2)OCO3)oc1NC1CCCCC1,58.43
10,CN(C)C(=O)CN1CCCC(c2nccnc2-c2cccc(Cl)c2)C1 (configuration not stated),27.94
11,COc1cccc2cc(CNCc3ccnc(N4CCOCC4)c3)oc12,-7.276
12,CCn1cc(NC(=O)NC(CO)Cc2c[nH]c3ccccc23)cn1 (configuration not stated),-8.114
13,CN(C)CC1CN(c2cnc3ccccc3n2)CCO1 (configuration not stated),-10.68
14,O=C(c1ccc(-n2cnnc2)cc1)N1CCCC(n2ccnc2)C1 (configuration not stated),15.63
15,Cc1ccccc1CC(=O)N[C@@H]1CCC[C@@H](N2CCNC(=O)C2)[C@@H]1O,3.763
16,CCCc1nc(N2CCCCC2)c2c(n1)c(C)nn2CC,-11.73
17,Cc1cc(C2CCCCN2C(=O)c2ccsc2)nc2nccn12 (configuration not stated),-13.93
18,CCOc1ccc(Cl)cc1C1CCCN1.Cl (configuration not stated),-3.998
19,CC(C)(C)NS(=O)(=O)c1cc(NC(=O)C2CC2)ccc1F,50.55
20,Fc1cnc(N2CCOC3(CCN(Cc4ccsc4)CC3)C2)nc1.O=C(O)C(F)(F)F.O=C(O)C(F)(F)F,103.8
